Measurements published in the supplement of paper PMC4237247.
Counter-ions that a name gives are not always drawn.

tested on: HeLa; test: percent cells in G1 phase; higher = more G1 arrest; conditions: 10 µM; 20 h
Method: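 HTS of 79,827 drug-like compounds at 10 uM. HeLa cells in 384-well plates were treated for 20 h, fixed, stained with Vybrant DyeCycle Green and scanned on an Acumen eX3 cytometer to give per-well cell cycle profiles (% cells in each phase). The plate Z' was 0.51. Only hits are listed: G1 hits >4 SD and S hits >5 SD from the mean.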

SMILES | percent cells in G1 phase
COc1c(C)c2c(c(O)c1C/C=C(\C)CCC(=O)O)C(=O)OC2 [Mycophenolic acid] (hit class: S-phase inhibitor) | 39%
COc1ccc(CSc2nncn2N)cc1 (hit class: S-phase inhibitor) | 61.4%
Cc1cc([N+](=O)[O-])ccc1NCc1ccc(F)c(F)c1 (hit class: G1-phase inhibitor) | 69.8%
O=C1c2c(O)ccc(O)c2C(=O)c2c(NCCNCCO)ccc(NCCNCCO)c21 [Mitoxantrone dihydrochloride] (hit class: G1-phase inhibitor) | 70%
O=C(COc1ccc(Cl)cc1)NC(Cc1c[nH]c2ccccc12)C(=O)O (configuration not stated) (hit class: G1-phase inhibitor) | 69%
C[C@@H]1CCC[C@H](C)N1NC(=O)c1ccc(Cl)c(S(N)(=O)=O)c1 [Clopamide] (hit class: G1-phase inhibitor) | 70.5%
COc1ccc(C(=O)c2coc3ccc(OC)cc3c2=O)cc1 (hit class: G1-phase inhibitor) | 70.5%
COc1[nH]c2ccccc2c1C=NO (hit class: S-phase inhibitor) | 59.4%
Nc1ccn([C@H]2CC[C@@H](CO)O2)c(=O)n1 [Zalcitabine] (hit class: S-phase inhibitor) | 45.1%
CC[C@@H](C(=O)[C@@H](C)[C@@H](O)[C@H](C)CCc1ccc(C)c(O)c1C(=O)O)[C@H]1O[C@](CC)([C@H]2CC[C@](O)(CC)[C@H](C)O2)C[C@@H]1C [Lasalocid sodium salt] (hit class: G1-phase inhibitor) | 73.9%
CC(=O)C1=C(O)C(=O)N(CC(=O)O)C1c1ccccc1F (configuration not stated) (hit class: S-phase inhibitor) | 61.1%
Cn1c(SCc2ccccc2)nc2ccccc2c1=O (hit class: S-phase inhibitor) | 60%
Cc1ccc(-c2cc(-c3ccccc3Cl)[nH]n2)c(O)c1 (hit class: G1-phase inhibitor) | 69.2%
Cc1cc(N2CCCCC2)c(F)cc1[N+](=O)[O-] (hit class: S-phase inhibitor) | 44.7%
C[C@@H]1C[C@H]2[C@@H]3C[C@H](F)C4=CC(=O)C=C[C@]4(C)[C@@]3(Cl)[C@@H](O)C[C@]2(C)[C@H]1C(=O)COC(=O)C(C)(C)C [Clocortolone pivalate] (hit class: S-phase inhibitor) | 43.2%
CCN(CC)Cc1c(O)ccc2c(=O)c(-c3ccccc3)coc12 (hit class: S-phase inhibitor) | 55.9%
c1ccc2c(c1)Nc1nc3ccccc3nc1O2 (hit class: G1-phase inhibitor) | 70.5%
